# High-throughput results: PubChem BioAssay, Sanford-Burnham Center for Chemical Genomics
# Compounds with a hit are over-represented: about 28% of the library has one in this group of screens.
# CYP2C9 inh: blocks human cytochrome P450 2C9. 96,000 compounds, 20% hits. inhibition, % at 5 µM. CYP2C9 Supersomes, luciferin-H conversion, luminescence;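 active = blocking of liver enzyme CYP2C9 beyond about 50% at 5 µM, limit read from the data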
# CYP2C19 act: cytochrome P450 2C19 (human) activation. P33261. recombinant CYP2C19, luciferin-H EGE luminescence; stronger effect = higher value; 0 = fully inhibited enzyme, 1 = untreated enzyme. activation factor at 5 µM. 96,000 tested, under 10 active;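 active = activation factor of at least 2 at 5 µM in the primary screen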;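 also: 0 = wells with 2.5 mM tranylcypromine and 1 = vehicle-only wells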
# CYP2C9 activ: activators of human CYP2C9 | recombinant CYP2C9, luciferin-H conversion, luminescence; stronger effect = higher value; factor 1 = untreated enzyme, 0 = blocked | AID 1024 | activation factor at 5 µM | 96,000 compounds, 1.4% hits;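 active = activation factor of 2 or more for CYP2C9 at a 5 µM dose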;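 also: 0 = sulfaphenazole-blocked wells and 1 = vehicle-only wells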
# CYP2C19 inhib: blocks human cytochrome P450 2C19. P33261. CYP2C19 Supersomes, luciferin-H EGE luminescence, 30 min. inhibition, % at 5 µM. 96,000 compounds, 21% hits;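 active = CYP2C19 inhibition above a set limit at 5 µM in the primary screen, cut at about 50% in these data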;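 also: plate controls were negative control wells for no effect and 2.5 mM tranylcypromine positive control for full effect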
# Pyk2 oligo antag: antagonists of human Pyk2 oligomerization. Q14289. Q293 cells, Pyk2 FERM NanoBiT luminescence; stronger effect = lower value. z-score (the deposit names both 25 µM and 10 µM). 99,000 compounds, 0.83% hits;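 active = Z-score of -3 or lower, scaled per plate to the spread of control and sample wells; inactive = z-score above -3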;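 also: negative z-score means lost luminescence so less FERM oligomerization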
# Target sequence (Q14289 whole entry, looked up): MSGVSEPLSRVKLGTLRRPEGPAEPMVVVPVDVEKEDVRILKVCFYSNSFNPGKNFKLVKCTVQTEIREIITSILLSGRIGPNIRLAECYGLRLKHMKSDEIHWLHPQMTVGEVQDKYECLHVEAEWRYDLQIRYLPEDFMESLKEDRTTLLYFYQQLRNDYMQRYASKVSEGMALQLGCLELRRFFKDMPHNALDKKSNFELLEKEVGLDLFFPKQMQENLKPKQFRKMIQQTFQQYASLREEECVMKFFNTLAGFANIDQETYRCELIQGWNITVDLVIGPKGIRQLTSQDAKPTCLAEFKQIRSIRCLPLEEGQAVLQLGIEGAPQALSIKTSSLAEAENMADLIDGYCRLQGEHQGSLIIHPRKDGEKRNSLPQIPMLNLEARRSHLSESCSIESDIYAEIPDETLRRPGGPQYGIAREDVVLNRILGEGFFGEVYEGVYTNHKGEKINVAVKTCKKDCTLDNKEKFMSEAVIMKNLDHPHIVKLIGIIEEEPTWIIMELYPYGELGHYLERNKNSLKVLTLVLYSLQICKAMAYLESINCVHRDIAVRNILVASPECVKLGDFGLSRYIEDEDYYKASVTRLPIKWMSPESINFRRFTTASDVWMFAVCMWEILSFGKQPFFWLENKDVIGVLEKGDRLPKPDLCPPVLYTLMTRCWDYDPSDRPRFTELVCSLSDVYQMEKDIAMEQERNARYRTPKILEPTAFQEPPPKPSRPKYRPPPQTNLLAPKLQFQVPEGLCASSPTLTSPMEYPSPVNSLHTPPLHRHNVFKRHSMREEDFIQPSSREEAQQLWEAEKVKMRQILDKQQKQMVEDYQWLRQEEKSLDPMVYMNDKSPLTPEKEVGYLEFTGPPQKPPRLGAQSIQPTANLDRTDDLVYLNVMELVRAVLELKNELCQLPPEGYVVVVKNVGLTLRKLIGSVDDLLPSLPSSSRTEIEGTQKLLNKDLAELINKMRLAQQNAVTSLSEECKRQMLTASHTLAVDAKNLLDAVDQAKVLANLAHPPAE
# The depositor's hits bear a star; x = not tested or not shown.
SMILES,CYP2C9 inh,CYP2C19 act,CYP2C9 activ,CYP2C19 inhib,Pyk2 oligo antag
CCCCNC(=O)n1c(=O)oc2ccc(Cl)cc21,19,0.8,0.8,17,-0.79
COc1cccc(-n2c(SCC(=O)NC3CCCC3)nnc2-c2ccco2)c1,x,x,x,x,-0.57
COc1ccc(C2Nc3ccccc3C(=O)N2c2ccc(C)cc2)cc1Cn1nc(C)c([N+](=O)[O-])c1C (stereo not drawn),92*,0.5,0.1,53*,-0.62
COCC(C)NC(=O)c1cc(-c2ccc(O)cc2)on1 (stereo not drawn),-138,0.9,2.4*,11,x
CCn1cc(C(=O)NC2CC3CCC2C3)c(=O)c2ccc(C)nc21 (stereo not drawn),2,0.9,1,13,x
Cc1ccc(S(=O)(=O)NCCOc2nc(N(C)C)nc(N3CCOCC3)n2)cc1,40,0.9,0.6,14,-0.02
O=C(NCc1ccco1)c1ccc(Cn2c(=O)c3sccc3n(Cc3cccc(F)c3)c2=O)cc1,85*,0.1,0.1,87*,x
COC(=O)C1=CNC=C(C(=O)OC)C1c1ccc(Cl)cc1,75*,0.3,0.3,75*,-3.8*
CC(C)(C)C1CCC2(CC1)C(C#N)=C(SCC(=O)NC1CCCCC1)NC(=O)C2C#N (stereo not drawn),92*,0.5,0.1,46,-1.2
COC(=O)c1cccc(NC(=O)Cc2ccc(OC)cc2)c1C,67*,0.1,0.3,92*,0.73
CSc1ccc(N2C(=O)NC3(CCCCC3)C2=O)cc1,-8,0.3,1.1,70*,-0.18
COC(=O)c1ccc(COc2ncnc3c(Cl)cc(Cl)cc23)o1,62*,0.6,0.4,44,0.21
O=C(COc1ccc([N+](=O)[O-])cc1)Nc1ccc(C(=O)NCc2cccnc2)cc1,16,0.9,0.8,12,1.1
N#Cc1c(C(F)(F)F)cc(-c2cccs2)nc1SCc1ccc(Cl)nc1,56*,0.9,0.4,8,-0.04
Cc1ccc2nc(Nc3nc(-c4ccccc4)cc(=O)[nH]3)nc(C)c2c1,55*,0.7,0.5,26,-1.8
COc1ccc(Cl)cc1S(=O)(=O)NCc1cccs1,-149,0,2.5*,97*,-0.62
Cc1ccccc1OCCCCc1c(C)n[nH]c1C,50*,0.3,0.5,65*,-1.7
O=C(NCC1CCCO1)C1CCN(C(=O)c2ccc(Br)cc2)CC1 (stereo not drawn),-5,0.9,1.1,14,-0.38
COc1ccc2c(c1)[nH]c1c(=O)n(CCN3CCCC3)cnc12,-6,0.9,1.1,6,-0.6
COCCOC(=O)c1c(C)oc2ccc(OCC=C(C)C)cc12,14,0.8,0.9,20,0.97
O=C(NC1CCCCC1)C1CCN(S(=O)(=O)N2CCOCC2)CC1,-9,1.2,1.1,-20,0.64
CSC1=C(C#N)C(C)C2=C(CC(C)(C)CC2=O)N1 (stereo not drawn),-8,1,1.1,1,-0.06
Cc1cc(C(=O)N2CCN(c3ncccn3)CC2)c2cc(F)ccc2n1,31,0.7,0.7,32,1.1
COc1cccc(NC(=O)C23CCC(C)(C(=O)O2)C3(C)C)c1 (stereo not drawn),0,1.1,1,-9,1.1
COc1ccc(OCCSc2nnc(-c3ccoc3C)n2C)cc1,72*,0.3,0.3,74*,0.24
SMILES,CYP2C9 inh,CYP2C19 act,CYP2C9 activ,CYP2C19 inhib,Pyk2 oligo antag
O=C(CC12CC3CC(CC(C3)C1)C2)Nc1cccc2ncccc12,27,0.5,0.7,51*,1
CCOc1cccc(=O)c2c(C)oc(C)c12,95*,0.8,0,22,0.7
COCCNC(=O)CN(c1ccc(OC)c(OC)c1)S(=O)(=O)c1ccc(C)cc1,19,1,0.8,4,-0.04
COC(=O)c1ccccc1NC(=O)c1cc(-c2ccc(O)cc2)on1,-59,1.1,1.6,-8,x
O=C(Nc1cccc(Cl)c1)OCc1cncs1,87*,0,0.1,99*,1.6
Cn1cccc1Cc1nnc(SCC(=O)NCc2ccccc2Cl)n1-c1ccc(F)cc1,62*,0.5,0.4,52*,x
Clc1ccc(-c2ccc(/C=N/Nc3cc(N4CCOCC4)nc(N4CCOCC4)n3)o2)cc1,x,x,x,x,-0.53
Nc1nonc1C(=O)NCCNC(=O)c1ccccc1F,x,x,x,x,0.75
